In PubChem BioAssay (Tox21):
Several values for one entry are separate records, joined by “and”; a condition that tells them apart may be missing. Equal values may be shown once. Inconclusive results are not listed. A call without a number means that no potency is given here. More than one record can exist for a structure, and the calls need not agree. Activity calls are given as the source filed them. Calls come from the whole dose curve; as a rule, active = well fitted curve in the direction sought with a large enough effect in the repeat runs; inconclusive = weak or mixed curves; inactive = no such curve, though single readings can be large; an effect the other way counts as inactive or inconclusive.

Columns and labels:
[1] = Human pregnane X receptor (PXR) small molecule agonists, qHTS cell viability counter screen (AID 1346977); note: nearly all actives have a fitted effect of over 50% in size; note: potency is the fitted concentration of half-maximal effect
Summary of the method: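 PXR-Luc HepG2 cells in medium with 5% charcoal-stripped FBS were pre-incubated 5hr, then exposed to compounds for 24hr at 37C. Viability was read in the same wells by CellTiter-Fluor fluorescence, reagent added after 23hr with a 1hr incubation.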

[2] = Caspase-3/7 induction in HepG2 cells by small molecules, qHTS assay (AID 1346978); note: nearly all actives have a fitted effect of over 15% in size; note: potency is the fitted concentration of half-maximal effect
Summary of the method: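 Wild-type HepG2 cells (2,000/well) were settled 5 h at 37 C, 5% CO2, then exposed to compounds in DMSO for 17 h. Caspase-3/7 activity was read by luminescence 30 min after adding Caspase-Glo 3/7 reagent at room temperature.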

[3] = Caspase-3/7 induction in CHO-K1 cells by small molecules, qHTS cell viability counter screen (AID 1346979); note: nearly all actives have a fitted effect of over 35% in size; note: potency is the fitted concentration of half-maximal effect
Summary of the method: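 Wild-type CHO-K1 cells were seeded at 1,500 per well, rested 5hr at 37 C, then exposed to compounds in DMSO. After 16hr, CellTiter-Fluor reagent was added and fluorescence read 1hr later as the viability measure.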

[4] = Caspase-3/7 induction in CHO-K1 cells by small molecules, qHTS assay (AID 1346980); note: nearly all actives have a fitted effect of over 15% in size
Summary of the method: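 Wild-type cells were seeded at 1,500 per well and settled 5 hr at 37 C, 5% CO2, then exposed to DMSO-dissolved compounds for 17 hr. Caspase-Glo 3/7 reagent was added, and luminescence was read after 30min at room temperature.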

[5] = Caspase-3/7 induction in HepG2 cells by small molecules, qHTS cell viability counter screen (AID 1346981); note: nearly all actives have a fitted effect of over 30% in size; note: potency is the fitted concentration of half-maximal effect; for activity change, negative = cytotoxicity: series mostly up to about 92 µM
Summary of the method: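 Viability determined by CellTiter-Fluor fluorescence in HepG2 wells also used for the luminescent Caspase-Glo 3/7 read. Compounds were present for 16 hr at 37 C, 5% CO2 before reagent addition.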

[6] = target: Nuclear receptor subfamily 1 group I member 2 (Homo sapiens) (UniProt O75469); experiment: Human pregnane X receptor (PXR) small molecule agonists, qHTS assay (AID 1346982); note: nearly all actives have a fitted effect of over 35% in size; note: potency is the fitted concentration of half-maximal effect
Chain of Nuclear receptor subfamily 1 group I member 2 (Homo sapiens) (O75469 whole entry, looked up): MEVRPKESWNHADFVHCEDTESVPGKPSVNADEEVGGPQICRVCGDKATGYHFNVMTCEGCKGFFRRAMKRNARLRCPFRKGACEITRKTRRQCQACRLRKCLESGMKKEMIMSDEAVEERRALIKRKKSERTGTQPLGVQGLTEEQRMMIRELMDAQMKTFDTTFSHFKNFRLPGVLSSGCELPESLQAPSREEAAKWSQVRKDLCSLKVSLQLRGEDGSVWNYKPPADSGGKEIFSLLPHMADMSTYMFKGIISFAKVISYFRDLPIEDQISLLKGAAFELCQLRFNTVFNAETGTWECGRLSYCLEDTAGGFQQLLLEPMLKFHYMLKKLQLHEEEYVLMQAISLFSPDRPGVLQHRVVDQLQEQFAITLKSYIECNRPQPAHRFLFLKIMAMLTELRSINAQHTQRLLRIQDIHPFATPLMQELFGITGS
Summary of the method: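 Compound-induced hPXR transactivation of a CYP3A4 luciferase reporter was scored in HepG2 PXR-Luc cells over 24 hr at 37 C, 5% CO2, by luminescence.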

[7] = target: Nuclear receptor subfamily 1 group I member 2 (Homo sapiens) (UniProt O75469); experiment: CYP3A4 induction through human pregnane X receptor (PXR) by small molecules, qHTS assay (AID 1346984); note: nearly all actives have a fitted effect of over 40% in size
Summary of the method: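 Readings come from a luciferase reporter: DPX-2 cells, which are HepG2 cotransfected with PXR and a CYP3A4-promoter construct, were exposed to test compounds for 24 h at 37C before One-Glo detection.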

[8] = target: Nuclear receptor subfamily 1 group I member 2 (Homo sapiens) (UniProt O75469); experiment: Human pregnane X receptor (PXR) activation by small molecules, qHTS assay (AID 1346985); note: nearly all actives have a fitted effect of over 40% in size; note: potency is the fitted concentration of half-maximal effect
Summary of the method: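 DPX-2 cells (HepG2 co-transfected with a PXR response element and a CYP3A4-promoter luciferase construct) were seeded at 2,000 per well, rested 5 hr at 37C, then exposed to DMSO-dissolved compounds for 24 hr. Activation was read as luciferase luminescence.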

[9] = target: Cytochrome P450 2D6 (Homo sapiens) (UniProt P10635); experiment: Cytochrome P450 Family 2 Subfamily D Member 6 (CYP2D6) small molecule antagonists: luciferase reporter qHTS assay (AID 1671196); note: nearly all actives have a fitted effect of over 50% in size; note: potency is the fitted concentration of half-maximal effect
Chain of Cytochrome P450 2D6 (Homo sapiens) (P10635 whole entry, looked up): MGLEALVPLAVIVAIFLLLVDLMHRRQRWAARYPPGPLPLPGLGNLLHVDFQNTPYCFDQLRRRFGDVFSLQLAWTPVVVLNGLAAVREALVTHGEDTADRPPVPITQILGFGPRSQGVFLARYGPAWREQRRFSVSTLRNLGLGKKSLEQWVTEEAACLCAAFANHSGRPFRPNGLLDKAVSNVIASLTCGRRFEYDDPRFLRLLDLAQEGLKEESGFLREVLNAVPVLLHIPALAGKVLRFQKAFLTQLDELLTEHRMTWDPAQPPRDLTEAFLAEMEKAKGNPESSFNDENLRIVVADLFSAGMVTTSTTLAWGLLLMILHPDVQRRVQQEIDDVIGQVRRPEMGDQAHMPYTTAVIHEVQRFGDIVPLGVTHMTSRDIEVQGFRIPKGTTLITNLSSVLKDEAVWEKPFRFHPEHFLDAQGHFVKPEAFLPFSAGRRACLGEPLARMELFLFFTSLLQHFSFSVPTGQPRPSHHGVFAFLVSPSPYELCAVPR
Summary of the method: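 Each well received CYP2D6 with its proluciferin substrate and chemical, sat 10 min, then got NADPH regeneration solution for 1 h at room temperature. Luminescence in RLU served as the activity measure.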

[10] = target: Nuclear receptor subfamily 1 group I member 2 (Rattus norvegicus) (UniProt Q9R1A7); experiment: Rat pregnane X receptor (rPXR) activation by small molecules, qHTS assay (AID 1346983); conditions: rPXR luciferase reporter cells, One-Glo luminescence, 24 h; stronger effect = higher value; note: nearly all actives have a fitted effect of over 20% in size
Chain of Nuclear receptor subfamily 1 group I member 2 (Rattus norvegicus) (Q9R1A7 whole entry, looked up): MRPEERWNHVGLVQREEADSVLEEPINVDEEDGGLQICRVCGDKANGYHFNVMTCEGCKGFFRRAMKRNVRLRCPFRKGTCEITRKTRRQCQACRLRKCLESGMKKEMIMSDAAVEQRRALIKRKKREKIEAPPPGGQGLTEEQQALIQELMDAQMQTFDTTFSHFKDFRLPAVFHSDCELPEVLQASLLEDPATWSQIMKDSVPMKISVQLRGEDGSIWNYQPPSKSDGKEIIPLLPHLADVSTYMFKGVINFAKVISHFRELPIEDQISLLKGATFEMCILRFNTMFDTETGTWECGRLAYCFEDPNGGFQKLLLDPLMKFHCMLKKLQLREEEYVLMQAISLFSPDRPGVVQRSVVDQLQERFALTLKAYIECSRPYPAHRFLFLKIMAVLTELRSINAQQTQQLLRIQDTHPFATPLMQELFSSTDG
Summary of the method: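 Cell-based rPXR luciferase reporter assay, 2,000 cells per well, rested 5hr at 37 C before compound addition in DMSO, then 24 hr at 37 C. One-Glo reagent was added and luminescence read after 30 min at room temperature.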

For `CCCCCCCCCCCCCC[N+](C)(C)Cc1ccccc1`, the Potency [1] was 55.3 µM (active), the Potency [2] was 62.1 µM (active) and the Potency [3] was 43.9 µM (active) and 33.5 µM (active) and 17.8 mM (active). For the same compound, the Potency [4] was “inactive”, the Potency [5] was 69.6 µM (active) and the Potency [6] was “inactive”. The Potency [7] was “inactive”, the Potency [8] was “inactive” and the Potency [9] was 908 nM (active) and 1.1 µM (active).

With `CC(N=C(NC#N)Nc1ccncc1)C(C)(C)C` (centres undefined) the Potency [1] was “inactive”, the Potency [2] was “inactive” and the Potency [3] was “inactive”. The Potency [4] was “inactive” and the Potency [5] was “inactive”.

For `CCC(C)[O-].CCC(C)[O-].CCOC(=O)/C=C(/C)[O-].[Al+3]`, the Potency [1] was “inactive”, the Potency [2] was “inactive” and the Potency [3] was “inactive”. For the same compound, the Potency [4] was “inactive”.

With `Cc1c(F)c(N2CCNC(C)C2)cc2c1c(=O)c(C(=O)O)cn2C1CC1` (centres undefined) the Potency [1] was “inactive”, the Potency [2] was “inactive” and the Potency [3] was “inactive”. For the same compound, the Potency [4] was “inactive”, the Potency [5] was “inactive” and the Potency [6] was “inactive”. For the same compound, the Potency [7] was “inactive”, the Potency [8] was “inactive” and the Potency [9] was “inactive”.

In the case of `OC[C@H]1O[C@H](O[C@H]2O[C@H](CO)[C@@H](O)[C@H](O)[C@H]2O)[C@H](O)[C@@H](O)[C@@H]1O`, the Potency [1] is reported as “inactive”, the Potency [2] is reported as “inactive” and the Potency [3] is reported as “inactive”. The Potency [4] was “inactive”, the Potency [5] was “inactive” and the Potency [6] was “inactive”.

In the case of `CCCCCCCCCCCCCCCC[N+](C)(C)CC`, the Potency [1] is reported as 54.6 µM (active), the Potency [2] is reported as “inactive” and the Potency [3] is reported as 43.4 µM (active) and 29.8 µM (active). For the same compound, the Potency [4] was “inactive”, the Potency [5] was 61.3 µM (active) and the Potency [6] was “inactive”. For the same compound, the max activation [10] was -22.3% (inactive), the Potency [7] was “inactive” and the Potency [8] was “inactive”. For the same compound, the Potency [9] was 566 nM (active) and 871 nM (active).

With `CC(C)(C)NSc1nc2ccccc2s1` the Potency [1] was “inactive”, the Potency [2] was “inactive” and the Potency [3] was “inactive”. The Potency [4] was “inactive”, the Potency [5] was “inactive” and the Potency [6] was 49.4 µM (active).

In the case of `Cc1ccc(N/N=c2\c(=O)cc/c(=N\Nc3ccc(S(=O)(=O)O)cc3)c2=O)c(C)c1`, the Potency [1] is reported as 30.6 µM (active), the Potency [2] is reported as “inactive” and the Potency [3] is reported as 27.3 µM (active). The Potency [4] was “inactive” and the Potency [5] was 54.5 µM (active).

For `Cc1ccc(C(C)C)cc2c(C)ccc1-2`, the Potency [1] was “inactive”, the Potency [2] was “inactive” and the Potency [3] was “inactive”. The Potency [4] was “inactive”, the Potency [5] was “inactive” and the Potency [6] was 10.6 µM (active). For the same compound, the Potency [7] was “inactive”, the Potency [8] was 22.4 µM (active) and the Potency [9] was “inactive”.

In the case of `O=C1c2ccccc2C(=O)N1SC1CCCCC1`, the Potency [1] is reported as “inactive”, the Potency [2] is reported as “inactive” and the Potency [3] is reported as 54.4 µM (active) and 43.3 µM (active). The Potency [4] was “inactive”, the Potency [5] was “inactive” and the Potency [6] was “inactive”.

In the case of `CN(C)Cc1cc(C(C)(C)C)c(O)c(C(C)(C)C)c1`, the Potency [1] is reported as “inactive”, the Potency [2] is reported as “inactive” and the Potency [3] is reported as “inactive”. The Potency [4] was “inactive” and the Potency [5] was “inactive”.

In the case of `CC(C)Cn1cnc2c(N)nc3ccccc3c21`, the activity change, negative = cytotoxicity [1] is reported as -9.27% [at 19 µM] (inactive), the caspase activation [2] is reported as -2.38% [at 19 µM] (inactive) and the activity change, negative = cytotoxicity [3] is reported as -8.58% [at 19 µM] (inactive). The caspase-3/7 activation [4] was 0.247% [at 19 µM] (inactive), the activity change, negative = cytotoxicity [5] was -2.64% [at 19 µM] (inactive) and the activation [6] was 5.89% [at 19 µM] (inactive). The Potency [7] was “inactive”.

With `COC(=O)Nc1nc2ccc(C(=O)c3ccccc3)cc2[nH]1` the Potency [1] was “inactive”, the Potency [2] was “inactive” and the Potency [3] was 8.41 µM (active). The Potency [4] was “inactive”, the Potency [5] was “inactive” and the Potency [6] was 4.22 µM (active). For the same compound, the Potency [8] was 5.01 µM (active) and the Potency [9] was “inactive”.

With `CCC(CC)C(C)CCOC(C)=O` (centres undefined) the Potency [1] was “inactive”, the Potency [2] was “inactive” and the Potency [3] was “inactive”. For the same compound, the Potency [4] was “inactive”, the Potency [5] was “inactive” and the Potency [6] was “inactive”. For the same compound, the Potency [9] was “inactive”.

For `CCC(COC(=O)CCS)(COC(=O)CCS)COC(=O)CCS`, the Potency [1] was “inactive”, the Potency [2] was “inactive” and the Potency [3] was “inactive”. The Potency [4] was “inactive”, the Potency [5] was “inactive” and the Potency [6] was 21.7 µM (active). The Potency [9] was “inactive”.

With `CCCCCCCCCCCCCC[N+](C)(C)C` the Potency [1] was 52.7 µM (active) and 27.3 µM (active) and 26.6 µM (active), the Potency [2] was “inactive” and the Potency [3] was 59.1 µM (active) and 38.5 µM (active). For the same compound, the Potency [4] was “inactive”, the Potency [5] was 61.1 µM (active) and the Potency [6] was “inactive”. The Potency [7] was “inactive”, the Potency [8] was “inactive” and the Potency [9] was 3.06 µM (active) and 3.17 µM (active) and 3.47 µM (active).

In the case of `Cc1nc(-c2ccc(Cl)cc2)oc1COC(C)(C)C(=O)O`, the Potency [1] is reported as “inactive”, the Potency [2] is reported as “inactive” and the Potency [3] is reported as “inactive”. The Potency [4] was “inactive”, the Potency [5] was “inactive” and the Potency [6] was “inactive”. The Potency [7] was “inactive”, the Potency [8] was “inactive” and the Potency [9] was “inactive”.

For `Cc1c2ccccc2c(C)c2c1ccc1ccccc12`, the Potency [1] was 61.1 µM (active), the Potency [2] was “inactive” and the Potency [3] was 61.1 µM (active). The Potency [4] was “inactive”, the Potency [5] was “inactive and 61.1 µM (active)” and the Potency [6] was 30.3 µM (active) and 17.2 µM (active). For the same compound, the Potency [9] was “inactive”.

For `O[C@@H]([C@H](O)[C@H](O)CBr)[C@H](O)CBr`, the Potency [1] was “inactive”, the Potency [2] was “inactive” and the Potency [3] was “inactive”. The Potency [4] was “inactive”, the Potency [5] was “inactive” and the Potency [6] was “inactive”. The Potency [7] was “inactive”, the Potency [8] was “inactive” and the Potency [9] was “inactive”.

In the case of `O=C(O)[C@H](O)[C@@H](O)[C@H](O[C@@H]1O[C@H](CO)[C@H](O)[C@H](O)[C@H]1O)[C@H](O)CO`, the Potency [1] is reported as “inactive”, the Potency [2] is reported as “inactive” and the Potency [3] is reported as “inactive”. The Potency [4] was “inactive”, the Potency [5] was “inactive” and the Potency [6] was “inactive”. For the same compound, the Potency [9] was “inactive”.

In the case of `CC(=O)c1ccc(C(C)=O)cc1`, the Potency [1] is reported as “inactive”, the Potency [2] is reported as “inactive” and the Potency [3] is reported as “inactive”. For the same compound, the Potency [4] was “inactive”, the Potency [5] was “inactive” and the Potency [6] was “inactive”. For the same compound, the Potency [9] was “inactive”.

In the case of `CCn1c2ccccc2c2cc([N+](=O)[O-])ccc21`, the Potency [1] is reported as “inactive”, the Potency [2] is reported as “inactive” and the Potency [3] is reported as “inactive”. The Potency [4] was “inactive”, the Potency [5] was “inactive” and the Potency [6] was 19.3 µM (active). For the same compound, the Potency [9] was “inactive”.

In the case of `CCCCCCCC/C=C\CCCCCCCCN`, the Potency [1] is reported as “inactive”, the Potency [2] is reported as “inactive” and the Potency [3] is reported as “inactive”. For the same compound, the Potency [4] was “inactive”, the Potency [5] was “inactive” and the Potency [6] was “inactive”. The Potency [7] was “inactive”, the Potency [8] was “inactive” and the Potency [9] was 1.55 µM (active).

In the case of `CC(C)=CCC1=C(O)c2ccccc2C(=O)C1=O`, the Potency [1] is reported as 60.8 µM (active), the Potency [2] is reported as “inactive” and the Potency [3] is reported as 30.5 µM (active). For the same compound, the Potency [4] was “inactive”, the Potency [5] was 60.8 µM (active) and the Potency [6] was 19.2 µM (active). For the same compound, the Potency [9] was 44.6 µM (active).
